Several values for one entry are separate records, joined by “and”; a condition that tells them apart may be missing. Equal entries are not always repeated. Activity calls are given as the source filed them. Unless noted, no rule for the calls is given here.
Columns and labels:
[1] = compounds altering circadian rhythm period length – cell-based, LOPAC library, luminescence reporter (AID 2774); conditions: circadian reporter cells, at 7 µM, actives lie on both sides;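 also: values are relative to mean of DMSO wells on each plate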
[2] = test system: Aerobactin synthetase IucA (Klebsiella pneumoniae); assay: inhibition of K. pneumoniae IucA enzyme – biochemical, Tocris library, absorbance (AID 1345561); conditions: purified IucA enzyme assay, absorbance (OD) read-out; stronger effect = lower value;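 tested at 8 µM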;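 also: 100% = enzyme without compound and 0% = no enzyme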
[3] = viability loss with induced miR-34 in A549 – imaging, A549 dox-inducible miR-34, nuclei and caspase counts, primary screen (AID 1347080;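 active = compounds whose cell count with miR-34 switched on is under 0.7 times the count with it off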); conditions: A549 miR-34 inducible, Hoechst nuclei count, 48 h
[4] = compounds altering HSF1 focus formation in cells – imaging, Selleck Cancer Library (AID 1347162; in the data active = plate-normalised HSF1 focus index below about 0.46); conditions: human cells, HSF1 nuclear foci imaging, at 10 µM; SSMD: measured here: HSF1 foci SSMD mean; cell count: measured here: cell number; plate-normalised HSF1 focus index: stronger effect = lower value
[5] = galactose survival enhancers in mitochondrial complex I cybrids – cell-based, galactose medium, ATP luminescence, primary screen (AID 1645843;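 active = z-score of at least 1.8 in each of two replicates, scored against plate mean and spread of sample wells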;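 also: positive z means more ATP and so rescue of galactose-driven cybrid death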); conditions: complex I mutant cybrid cells, 72 h, stronger effect = higher value
[6] = P. berghei load reduction in hepatocytes – cell-based, HepG2, luciferase luminescence, HepG2 viability, primary screen (AID 624349; in the data active = parasite load remaining mostly below about 12%, no sharp cut-off; inactive = mostly above about 10%;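 also: 100% = mean of DMSO negative control wells on the same plate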); conditions: P. berghei liver stage in HepG2, luciferase luminescence, concentration not given here; parasite load remaining: stronger effect = lower value; viability: measured here: HepG2 viability without parasites
[7] = stronger effect = lower value, cell number ratio, induced over uninduced
[8] = measured here: relative caspase fold change +Dox/-Dox
[9] = measured here: total cells with miR-34 induction, stronger effect = lower value
[10] = measured here: total cells without miR-34 induction

Compound | period change [1] | remaining activity [2] | fold change [3, 7] | fold change [3, 8] | cell count [3, 9] | cell count [3, 10] | SSMD [4] | cell count [4] | plate-normalised HSF1 focus index [4] | z-score [5] | parasite load remaining [6] | viability [6] [%]
CN(C)CCCCSC(=N)N | 0.15 h (inactive) | 110% (inactive) | 0.981 (inactive) | 0.637 | 8600 | 8770 | 1.03 | 6740 | 1.06 (inactive) | 0.38 (inactive) |  | 
Nc1[nH]nc2nnc(-c3c(-c4ccccc4)nn4ccccc34)cc12 |  | 115% (inactive) | 1.01 (inactive) | 3.36 | 6630 | 6550 | 2.88 | 7090 | 1.16 (inactive) | 1.04 (inactive) | 43.4% (inactive) | 122
O=[N+]([O-])c1cccc2c[nH]nc12 |  | 110% (inactive) | 0.915 (inactive) | 0.873 | 7800 | 8520 |  |  |  | -0.1 (inactive) |  | 
CC[C@@H](C)[C@H]1O[C@]2(CC[C@@H]1C)C[C@@H]1C[C@@H](C/C=C(\C)[C@@H](O[C@H]3C[C@H](OC)[C@@H](O[C@H]4C[C@H](OC)[C@@H](O)[C@H](C)O4)[C@H](C)O3)[C@@H](C)/C=C/C=C3\CO[C@@H]4[C@H](O)C(C)=CC(C(=O)O1)[C@]34O)O2 (stereo partly specified) (tested in a mixture with another compound) |  | 124% (inactive) | 0.987 (inactive) | 1.53 | 507 | 514 |  |  |  | -1.04 (inactive) |  | 
CN=C1C=C2C(=NC=NC2=Nc2cccc(Br)c2)C=N1 |  | 82.7% (inactive) | 0.699 (active) | 1.7 | 942 | 1350 |  |  |  | -0.675 (inactive) |  | 
Clc1ccc(CCCOCCCN2CCCCC2)cc1 |  | 105% (inactive) | 0.895 (inactive) | 1.39 | 7600 | 8480 |  |  |  | -0.64 (inactive) |  | 
CCC(=O)NC1Cc2ccccc2C(c2ccccc2)C1 (stereo unspecified) |  | 124% (inactive) | 1.02 (inactive) | 1.01 | 8500 | 8340 |  |  |  | 0.46 (inactive) |  | 
O=S(=O)(c1cccc2cnccc12)N1CCNCC1 |  | 125% (inactive) | 1.05 (inactive) | 0.794 | 9210 | 8760 |  |  |  | -0.56 (inactive) |  | 
O=C(O)CC/C=C\C[C@@H]1CO[C@H](c2ccccc2Cl)O[C@@H]1c1ccccc1O |  | 75.4% (inactive) | 0.977 (inactive) | 0.805 | 8270 | 8470 |  |  |  | 6.17 (active) |  | 
COc1cc(Br)c(S(=O)(=O)Nc2ccc(Cl)c(O[C@@H]3CCN(C)C3)c2)cc1OC |  | 112% (inactive) | 0.925 (inactive) | 1.74 | 5240 | 5660 |  |  |  | -0.645 (inactive) |  | 
CC1(C)Oc2ccc(C#N)cc2[C@H](N2CCCC2=O)[C@H]1O (racemic) |  | 116% (inactive) | 0.905 (inactive) | 1.25 | 8970 | 9900 |  |  |  | 0.155 (inactive) |  | 
Nc1nc2c(nc(Br)n2[C@@H]2O[C@@H]3COP(=O)(O)O[C@H]3[C@H]2O)c(=O)[nH]1 |  | 113% (inactive) | 0.972 (inactive) | 0.761 | 9650 | 9930 |  |  |  | -0.25 (inactive) |  | 
O=C(c1ccc(F)cc1)C1CCN(CCCCc2ccccc2)CC1 |  | 113% (inactive) | 0.877 (inactive) | 1.29 | 8620 | 9830 |  |  |  | -0.88 (inactive) |  | 
CCCCC#Cc1nc(NC)c2ncn([C@@H]3O[C@H](CO)[C@@H](O)[C@H]3O)c2n1 |  | 96.8% (inactive) | 0.906 (inactive) | 0.777 | 8810 | 9730 |  |  |  | -0.21 (inactive) |  | 
OC[C@H]1NC[C@@H](O)[C@@H](O)[C@@H]1O |  | 123% (inactive) | 0.958 (inactive) and 0.973 (inactive) | 0.787 and 0.709 | 4950 and 9630 | 5160 and 9890 |  |  |  | -0.17 (inactive) |  | 
CC1(C)CC(=O)C(C2C3=C(CC(C)(C)CC3=O)Oc3ccccc32)C(=O)C1 (stereo unspecified) |  | 120% (inactive) | 0.884 (inactive) | 0.511 | 9160 | 10400 |  |  |  | -0.35 (inactive) |  | 
COc1cc(COc2cc(N)c(Cl)cc2C(=O)CCC2CCN(CCNS(C)(=O)=O)CC2)cc(OC)c1 |  | 100% (inactive) | 0.842 (inactive) | 1.5 | 3930 | 4660 |  |  |  | -0.81 (inactive) |  | 
CCS(=O)(=O)N(C)[C@H]1c2cc(C#N)ccc2OC(C)(C)[C@@H]1O (racemic) |  | 119% (inactive) | 0.884 (inactive) | 1.36 | 9180 | 10400 |  |  |  | 0.85 (inactive) |  | 
CCCNC(=O)N1N=C(c2ccc(N)cc2)c2cc3c(cc2C1C)OCO3 (stereo unspecified) |  | 101% (inactive) | 0.903 (inactive) | 1.06 | 8160 | 9040 |  |  |  | 0.065 (inactive) |  | 
COc1ccc(CC(=O)NC(/N=C(\NC#N)Nc2cccc3ncccc23)C(C)(C)C)cc1OC (stereo unspecified) |  | 122% (inactive) | 0.95 (inactive) | 1.31 | 9530 | 10000 |  |  |  | 0.08 (inactive) |  | 
CCCN(C/C=C/I)C1CCc2cccc(O)c2C1 (stereo unspecified) |  | 123% (inactive) | 0.893 (inactive) | 1.14 | 8040 | 9000 |  |  |  | -0.945 (inactive) |  | 
COc1ccc(C2CC(c3c(O)cc(C)oc3=O)=NCCS2)c(OC)c1 (stereo unspecified) |  | 98.6% (inactive) | 1.45 (inactive) | 2.3 | 1350 | 929 |  |  |  | -0.235 (inactive) |  | 
O=C(Nc1cccc2cccnc12)c1ccc(N2C(=O)[C@@H]3[C@H](C2=O)[C@@H]2C=C[C@H]3C2)cc1 |  | 115% (inactive) | 1 (inactive) | 0.754 | 6560 | 6550 |  |  |  | -0.025 (inactive) |  | 
CC(C)NCCN(C(C)C)S(=O)(=O)c1ccc(Cl)cc1Cl |  | 113% (inactive) | 0.946 (inactive) | 1.35 | 9040 | 9560 |  |  |  | -0.215 (inactive) |  | 
CC(C)n1nnc2cc(C(=O)O)ccc21 |  | 115% (inactive) | 0.911 (inactive) | 1.97 | 7770 | 8530 |  |  |  | 0.275 (inactive) |  | 
c1ccc(C2NNCC2c2ccnc3ccccc23)nc1 (stereo unspecified) |  | 101% (inactive) | 0.908 (inactive) | 1.57 | 8690 | 9570 |  |  |  | -0.15 (inactive) |  | 
Cc1c(NC(=O)N2CCOCC2)ccc2c1c1ccccc1n2C(C)C |  | 122% (inactive) | 0.891 (inactive) | 1.37 | 8260 | 9270 |  |  |  | 1.14 (inactive) |  | 

— PubChem BioAssay
